Activity calls are given as the source filed them. The call rests on the fitted dose curve.

This test can be described thus: qHTS drug screen for cell cycle checkpoint inhibitors in PARPi-resistant BRCA-mutant ovarian cancer cell lines. (AID 1963452). Particulars: PEO1/OlaR viability, CellTiter-Glo luminescence, 96 h, stronger effect = lower value. The method, boiled down: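 PEO1, PEO4 and PEO1/OlaR ovarian cancer cells, 600 per well, exposed 96 h at 37C to a dilution series. Viability read by CellTiter-Glo luminescence, normalized to DMSO and empty wells; activity summarized as Z-AUC.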
(In general: qHTS replaces the single test concentration by a dilution series.)

Setting [1] is: measured here: PEO1 parental Z-AUC.

For the molecule `Cn1cc(-c2ccc3c(c2)CCN3C(=O)Cc2cccc(C(F)(F)F)c2)c2c(N)ncnc21`, the Z-AUC is -1.17 (inactive). Under setting [1], the Z-AUC was -0.267. For the same molecule, the Z-AUC (measured here: PEO4 Z-AUC) was -1.2.
On the same counts, the results for `Cn1ncc(Cl)c1-c1cc(C(=O)N[C@H](CN)Cc2cccc(F)c2)sc1Cl` are 0.3 (inactive), 0.0445 and 0.251.
The matching figures for `C=CC(=O)Nc1cccc(Nc2nc(Nc3ccc(NC4CN(CCF)C4)cc3OC)ncc2C(F)(F)F)c1`: 0.83 (inactive), 0.499 and 0.584.
On the same counts, the results for `COc1ccc(Cl)c(Nc2ncnc3cc(OCC4CCN(C)CC4)c(OC)cc23)c1` are -1.39 (inactive), -0.765 and -1.02.
On to `Cc1cccc(CC(=O)N2CCc3c2ccc(-c2cn(C)c4ncnc(N)c24)c3F)n1`, for which the Z-AUC is -0.652 (inactive). In addition, the Z-AUC under setting [1] was -1.04. The Z-AUC (measured here: PEO4 Z-AUC) is -0.572.

For the origin of these results see PubChem BioAssay (NCATS).
